# Data reported in the supplement of paper PMC8728848.
# Shown is part of a subset that was picked to be rich in the strongest signals.
# B1: OVGAL11 (Ovis aries), AAF64320 (protein)
# chain: MDSLPNPYLQSVSLTVCYMVKIKANLLSAFGKNPELQVDFGTGTGQGGNIPFRFWYCDGMVVMNTFTDGSWQKEEKVLTDAFVPGQPFELQFLVLEKEYQVFVKNKPICQFAHRLPLQSVKMLDVRGDIVLTSVDTL
# Experiments:
# Test in all cases: glycan array binding signal (z-score within array); higher = stronger binding
# Settings in all cases: glycan notation: IUPAC condensed, linker removed
# [1] = biological target: Fuc(a1-2)Gal(b1-3)GalNAc(b1-3)Gal
# How it was run: (§1)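 From the Consortium for Functional Glycomics database, 3228 arrays were curated, keeping only those whose protein sequence was available. Binding is given as a within-array Z-score averaged across arrays sharing a protein sequence and across linkers. Negative Z-scores can be read as non-binding.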
# [2] = biological target: Fuc(a1-2)Gal(b1-3)GalNAc(b1-4)[Neu5Ac(a2-3)]Gal(b1-4)Glc
# How it was run: as §1
# Fuc(a1-2)Gal(b1-3)GlcNAc = biological target: Fuc(a1-2)Gal(b1-3)GlcNAc
# How it was run: as §1
# Fuc(a1-2)Gal(b1-4)Glc = biological target: Fuc(a1-2)Gal(b1-4)Glc
# How it was run: as §1
# [3] = biological target: Fuc(a1-2)[Gal(a1-3)]Gal(b1-4)GlcNAc
# How it was run: as §1
# [4] = biological target: Fuc(a1-2)[GalNAc(a1-3)]Gal(b1-4)Glc
# How it was run: as §1
# [5] = biological target: Fuc(a1-2)[GalNAc(a1-3)]Gal(b1-4)GlcNAc(b1-3)Gal(b1-4)GlcNAc(b1-3)Gal(b1-4)GlcNAc
# How it was run: as §1
# Fuc(a1-3)GlcNAc = biological target: Fuc(a1-3)GlcNAc
# How it was run: as §1
# [6] = biological target: Fuc(a1-3)[Gal(b1-4)]GlcNAc(b1-3)GalNAc
# How it was run: as §1
# Gal(a1-3)Gal(b1-3)Glc = biological target: Gal(a1-3)Gal(b1-3)Glc
# How it was run: as §1
# [7] = biological target: Gal(a1-3)Gal(b1-3)GlcNAc(b1-2)Man(a1-3)[Gal(a1-3)Gal(b1-3)GlcNAc(b1-2)Man(a1-6)]Man(b1-4)GlcNAc(b1-4)GlcNAc
# How it was run: as §1
# [8] = biological target: Gal(a1-3)Gal(b1-3)GlcNAc(b1-6)GalNAc
# How it was run: as §1
# Gal(a1-4)Gal(b1-4)Glc = biological target: Gal(a1-4)Gal(b1-4)Glc
# How it was run: as §1
# Gal(b1-3)Gal(b1-4)GlcNAc = biological target: Gal(b1-3)Gal(b1-4)GlcNAc
# How it was run: as §1
# [9] = biological target: Gal(b1-3)GalNAc(b1-4)[Neu5Ac(a2-3)]Gal(b1-4)Glc
# How it was run: as §1
# [10] = biological target: Gal(b1-3)GlcNAc(a1-6)Gal(b1-4)GlcNAc
# How it was run: as §1
# Gal(b1-3)GlcNAc(b1-2)Man = biological target: Gal(b1-3)GlcNAc(b1-2)Man
# How it was run: as §1
# [11] = biological target: Gal(b1-3)GlcNAc(b1-3)Gal(b1-4)GlcNAc(b1-6)[Gal(b1-3)GlcNAc(b1-3)]Gal(b1-4)Glc
# How it was run: as §1
# [12] = biological target: Gal(b1-3)[Fuc(a1-4)]GlcNAc(b1-3)Gal(b1-3)[Fuc(a1-4)]GlcNAc
# How it was run: as §1
# [13] = biological target: Gal(b1-4)GlcNAc(b1-2)Man(a1-3)[Gal(b1-4)GlcNAc(b1-2)Man(a1-6)][Gal(b1-4)GlcNAc(b1-4)]Man(b1-4)GlcNAc(b1-4)[Fuc(a1-6)]GlcNAc
# How it was run: as §1
# [14] = biological target: Gal(b1-4)GlcNAc(b1-2)Man(a1-3)[Man(a1-6)]Man(b1-4)GlcNAc(b1-4)GlcNAc
# How it was run: as §1
# [15] = biological target: Gal(b1-4)GlcNAc(b1-2)Man(a1-6)[GlcNAc(b1-2)Man(a1-3)]Man(b1-4)GlcNAc(b1-4)GlcNAc
# How it was run: as §1
# [16] = biological target: Gal(b1-4)GlcNAc(b1-2)[Gal(b1-4)GlcNAc(b1-6)]Man(a1-6)[GlcNAc(b1-4)][Gal(b1-4)GlcNAc(b1-2)Man(a1-3)]Man(b1-4)GlcNAc(b1-4)GlcNAc
# How it was run: as §1
# [17] = biological target: Gal(b1-4)GlcNAc(b1-3)[Gal(b1-4)GlcNAc(b1-6)]GalNAc
# How it was run: as §1
# Gal3S(b1-4)Glc = biological target: Gal3S(b1-4)Glc
# How it was run: as §1
# Gal3S6S(b1-4)GlcNAc = biological target: Gal3S6S(b1-4)GlcNAc
# How it was run: as §1
# Gal3S6S(b1-4)GlcNAc6S = biological target: Gal3S6S(b1-4)GlcNAc6S
# How it was run: as §1
# Glc(a1-6)Glc(a1-6)Glc = biological target: Glc(a1-6)Glc(a1-6)Glc
# How it was run: as §1
# Glc(b1-6)Glc = biological target: Glc(b1-6)Glc
# How it was run: as §1
# [18] = biological target: GlcNAc(a1-4)Gal(b1-3)GlcNAc
# How it was run: as §1
# [19] = biological target: GlcNAc(a1-4)Gal(b1-4)GlcNAc(b1-3)Gal(b1-4)GlcNAc
# How it was run: as §1
# [20] = biological target: GlcNAc(b1-3)Gal(b1-4)GlcNAc(b1-6)[GlcNAc(b1-3)]Gal(b1-4)GlcNAc
# How it was run: as §1
# [21] = biological target: GlcNAc(b1-3)[GlcNAc(b1-6)]GalNAc
# How it was run: as §1
# [22] = biological target: GlcNAc(b1-4)GlcNAc(b1-4)GlcNAc(b1-4)GlcNAc(b1-4)GlcNAc
# How it was run: as §1
# [23] = biological target: Man(a1-2)Man(a1-2)Man(a1-3)Man
# How it was run: as §1
# MurNAc(b1-4)GlcNAc = biological target: MurNAc(b1-4)GlcNAc
# How it was run: as §1
# [24] = biological target: Neu5Ac(a2-3)Gal(b1-3)GalNAc(b1-4)[Neu5Ac(a2-8)Neu5Ac(a2-3)]Gal(b1-4)Glc
# How it was run: as §1
# [25] = biological target: Neu5Ac(a2-3)Gal(b1-4)GlcNAc(b1-3)Gal(b1-4)GlcNAc(b1-3)[Neu5Ac(a2-3)Gal(b1-4)GlcNAc(b1-3)Gal(b1-4)GlcNAc(b1-6)]GalNAc
# How it was run: as §1
# [26] = biological target: Neu5Ac(a2-3)Gal(b1-4)GlcNAc(b1-3)[Neu5Ac(a2-3)Gal(b1-4)GlcNAc(b1-6)]GalNAc
# How it was run: as §1
# [27] = biological target: Neu5Ac(a2-3)Gal6S(b1-4)[Fuc(a1-3)]GlcNAc
# How it was run: as §1
# [28] = biological target: Neu5Ac(a2-6)Gal(b1-4)GlcNAc(b1-2)Man(a1-3)[Neu5Ac(a2-3)Gal(b1-4)GlcNAc(b1-2)Man(a1-6)]Man(b1-4)GlcNAc(b1-4)GlcNAc
# How it was run: as §1
# [29] = biological target: Neu5Ac(a2-6)Gal(b1-4)GlcNAc(b1-2)Man(a1-3)[Neu5Ac(a2-6)Gal(b1-4)GlcNAc(b1-2)Man(a1-6)]Man(b1-4)GlcNAc(b1-4)GlcNAc
# How it was run: as §1
# [30] = biological target: Neu5Ac(a2-6)Gal(b1-4)GlcNAc(b1-3)Gal(b1-4)GlcNAc(b1-3)GalNAc
# How it was run: as §1
# [31] = biological target: Neu5Ac(a2-6)Gal(b1-4)GlcNAc(b1-3)GalNAc
# How it was run: as §1
# [32] = biological target: Neu5Ac(a2-8)Neu5Ac(a2-3)Gal(b1-3)GalNAc(b1-4)[Neu5Ac(a2-3)]Gal(b1-4)Glc
# How it was run: as §1
# [33] = biological target: Neu5Ac(a2-8)Neu5Ac(a2-3)[Gal(b1-3)GalNAc(b1-4)]Gal(b1-4)Glc
# How it was run: as §1
# [34] = biological target: Neu5Ac(a2-8)Neu5Ac(a2-8)Neu5Ac(a2-3)[Gal(b1-3)GalNAc(b1-4)]Gal(b1-4)Glc
# How it was run: as §1
# [35] = biological target: Neu5Ac(a2-8)Neu5Gc(a2-3)Gal(b1-4)GlcNAc
# How it was run: as §1
# Neu5Gc(a2-3)Gal(b1-4)Glc = biological target: Neu5Gc(a2-3)Gal(b1-4)Glc
# How it was run: as §1
# [36] = biological target: Neu5Gc(a2-3)Gal(b1-4)[Fuc(a1-4)]GlcNAc
# How it was run: as §1
binder,measurement,setting,value
B1,glycan array binding signal (z-score),[1],1.72
same,glycan array binding signal (z-score),[2],6.31
same,glycan array binding signal (z-score),Fuc(a1-2)Gal(b1-3)GlcNAc,-0.096
same,glycan array binding signal (z-score),Fuc(a1-2)Gal(b1-4)Glc,-0.057
same,glycan array binding signal (z-score),[3],0.2
same,glycan array binding signal (z-score),[4],0.204
same,glycan array binding signal (z-score),[5],-0.076
same,glycan array binding signal (z-score),Fuc(a1-3)GlcNAc,4.51
same,glycan array binding signal (z-score),[6],-0.106
same,glycan array binding signal (z-score),Gal(a1-3)Gal(b1-3)Glc,-0.398
same,glycan array binding signal (z-score),[7],-0.081
same,glycan array binding signal (z-score),[8],-0.082
same,glycan array binding signal (z-score),Gal(a1-4)Gal(b1-4)Glc,-0.104
same,glycan array binding signal (z-score),Gal(b1-3)Gal(b1-4)GlcNAc,-0.063
same,glycan array binding signal (z-score),[9],1.62
same,glycan array binding signal (z-score),[10],-0.11
same,glycan array binding signal (z-score),Gal(b1-3)GlcNAc(b1-2)Man,-0.023
same,glycan array binding signal (z-score),[11],-0.113
same,glycan array binding signal (z-score),[12],-0.101
same,glycan array binding signal (z-score),[13],-0.011
same,glycan array binding signal (z-score),[14],-0.086
same,glycan array binding signal (z-score),[15],-0.094
same,glycan array binding signal (z-score),[16],-0.095
same,glycan array binding signal (z-score),[17],0.686
same,glycan array binding signal (z-score),Gal3S(b1-4)Glc,0.199
same,glycan array binding signal (z-score),Gal3S6S(b1-4)GlcNAc,-0.175
same,glycan array binding signal (z-score),Gal3S6S(b1-4)GlcNAc6S,0.724
same,glycan array binding signal (z-score),Glc(a1-6)Glc(a1-6)Glc,-0.089
same,glycan array binding signal (z-score),Glc(b1-6)Glc,0.568
same,glycan array binding signal (z-score),[18],-0.114
same,glycan array binding signal (z-score),[19],-0.089
same,glycan array binding signal (z-score),[20],-0.102
same,glycan array binding signal (z-score),[21],-0.084
same,glycan array binding signal (z-score),[22],-0.316
same,glycan array binding signal (z-score),[23],4.38
same,glycan array binding signal (z-score),MurNAc(b1-4)GlcNAc,-0.098
same,glycan array binding signal (z-score),[24],-0.069
same,glycan array binding signal (z-score),[25],-0.068
same,glycan array binding signal (z-score),[26],-0.097
same,glycan array binding signal (z-score),[27],-0.219
same,glycan array binding signal (z-score),[28],-0.08
same,glycan array binding signal (z-score),[29],-0.138
same,glycan array binding signal (z-score),[30],-0.065
same,glycan array binding signal (z-score),[31],-0.082
same,glycan array binding signal (z-score),[32],1.75
same,glycan array binding signal (z-score),[33],13.5
same,glycan array binding signal (z-score),[34],-0.044
same,glycan array binding signal (z-score),[35],0.807
same,glycan array binding signal (z-score),Neu5Gc(a2-3)Gal(b1-4)Glc,-0.214
same,glycan array binding signal (z-score),[36],0.714
